Source: PubChem BioAssay AID1986 (Sanford-Burnham Center for Chemical Genomics, 2009)
In all, about 290,000 compounds went through this assay and about 890 (0.31%) were called active. Cut-off read from the data, not from the text of the source: active = inhibition mostly above about 52% (no sharp cut-off); inactive = mostly below about 76%. Shown is part of a subset that was picked to be rich in actives.

Assay: cell-free HIV fusion peptide-binding blockers – biochemical, uHTS, fluorescence dequenching, primary screen (AID 1986)
Conditions: 30 min, stronger effect = higher value
[1] = measured here: repeat confirmation average inhibition, at 18.6 µM

Compound | inhibition (at 20 µM) | inhibition [1]
NC(=O)C[n+]1cccc2ccccc21 | 1.3% (inactive) | 
O=C1CCC/C(=N/NC(=O)c2sc3ccccc3c2Cl)C1 | 81.5% (inactive) | 39.7%
O=C(NCC1CCCO1)c1ccc(CNS(=O)(=O)c2cccc(Cl)c2)cc1 (stereo not given) | -0.3% (inactive) | 
CCOC(=O)CC1C(=O)NCCN1c1nc2c(C)cccn2c(=O)c1/C=C1\SC(=S)N(C(C)CC)C1=O (stereo not given) | 137% (inactive) | 
Cc1ccc(N2NC(=O)/C(=C/c3ccc(-c4ccc(Cl)c(C(=O)O)c4)o3)C2=O)cc1 | 29.4% (inactive) | 
CC(=O)Nc1ccc(NS(=O)(=O)c2cc([N+](=O)[O-])ccc2C)cc1 | 0.5% (inactive) | 
COc1ccc(-c2csc(NC(=O)c3ccccc3S(C)(=O)=O)n2)cc1 | 0.4% (inactive) | 
COc1cc(/C=C(\C#N)C(=O)NCC2CCCO2)ccc1OC(C)C (stereo not given) | -1.4% (inactive) | 
Cc1nn(-c2ccccc2)c(Cl)c1/C=C1\SC(=S)N(CCCCCC(=O)O)C1=O | 33% (inactive) | 
O=C1N/C(=C/c2ccc(N3CCCC3)cc2)C(=O)N1c1ccccc1 | 4.9% (inactive) | 
CCOC(=O)c1cc(CC)sc1NC(=O)COc1ccc2c(C)cc(=O)oc2c1 | -0.1% (inactive) | 
COc1ccccc1N1C(=O)C2C(C(=O)c3ccccc3)=NN(c3ccccc3OC)C2C1=O (stereo not given) | 59.5% (inactive) | 13.2%
Cc1oc2cc([N+](=O)[O-])c(O)c([N+](=O)[O-])c2c1C(=O)c1ccc(Br)cc1 | 51% (active) | 
O=C(CN1C(=O)C2CC=CCC2C1=O)NCc1cccs1 (stereo not given) | -0.4% (inactive) | 
CCN(CC(=O)Nc1c(F)cccc1F)C(=O)c1ccccc1F | 0.4% (inactive) | 
CC(C)N1CCc2c(sc(NC(=O)Cc3ccccc3)c2C#N)C1 | -0.4% (inactive) | 
Cc1c(O)c2c3c(cccc3c1O)C(=O)N(c1ccccc1)C2=O | 57.9% (active) | 55.3%
CCN(CC)c1ccc(/C=C/c2cc(-c3ccccc3)c3ccccc3n2)cc1 | 96.8% (active) | 
CC1(C)CCCC2=C1CC1C(=O)N(Cc3cccnc3)C(=O)C1C2 (stereo not given) | 1.5% (inactive) | 
COc1ccc(OC)c(/C=C2\N=C(c3ccccc3)OC2=O)c1 | 60.8% (active) | 
CCCCC[C@H](O)/C=C/[C@H]1C=CC(=O)[C@@H]1C/C=C\CCCC(=O)O | 52.4% (active) | 
COc1ccc(/C=C2/SC(=S)N(Cc3ccccc3)C2=O)cc1O | -3.1% (inactive) | 
Cc1cc(/C=C2/C(=N)N3C(=NC2=O)SN=C3S(C)(=O)=O)c(C)n1-c1ccc(F)cc1 | 75.8% (inactive) | 45.6%

Compound | inhibition (at 20 µM) | inhibition [1]
Cc1ccc(/C=C2/NC(=O)N(Cc3ccccc3)C2=O)s1 | 36.8% (inactive) | 
O=C(O)COc1ccccc1C(Nc1cccnc1)c1cc(Cl)c2cccnc2c1O (stereo not given) | 77.6% (active) | 
CN1CC=C2C(C#N)=C(N)C(C#N)(C#N)C(CCc3ccccc3)C2C1 (stereo not given) | 64.6% (inactive) | 14.6%
CCN(CC)C(=O)Cn1cc(S(=O)(=O)CC(=O)Nc2cc(OC)ccc2OC)c2ccccc21 | -1.7% (inactive) | 
COc1ccc(CC(NC(C)=O)C(=O)N2CCN(C(=O)N(C(C)C)C(C)C)CC2)cc1 (stereo not given) | -0.1% (inactive) | 
Cc1cccc(Nc2nnc(SCC(=O)NCc3cccs3)s2)c1 | -0.3% (inactive) | 
CCc1nc(N[C@@H](CC(C)C)C(=O)O)c2oc3ccccc3c2n1 | 4.3% (inactive) | 
O=C(CCCn1c(=S)[nH]c2ccccc2c1=O)NCCSCc1ccccc1 | 1.5% (inactive) | 
CCC(C)NC(=O)C1CCC(CNS(=O)(=O)c2ccccc2)CC1 (stereo not given) | -0.4% (inactive) | 
COc1ccc(S(=O)(=O)/N=C2/NC(=O)/C(=C\c3ccco3)S2)cc1 | 60.8% (active) | 
Oc1cccc(C=Nc2cccc3ccccc23)c1O | 36.3% (inactive) | 
COc1cc(CNCc2ccccc2Cl)ccc1OCC(=O)NC1CCCCC1 | 0.7% (inactive) | 
O=C(N/N=C/c1ccc([N+](=O)[O-])o1)c1cn(-c2ccccc2)nc1-c1ccccc1 | 65.8% (inactive) | -1.2%
CC(=O)Nc1c(-c2cc(=O)oc3cc(C)ccc23)oc2ccccc12 | -0.7% (inactive) | 
Cc1coc2cc3oc(=O)c(CCC(=O)N4CCC(C(=O)O)(c5ccccc5)CC4)c(C)c3cc12 | 3.7% (inactive) | 
CCOC(=O)N1CCN(c2cc(NCCC(=O)O)c3c4c(onc24)-c2ccccc2C3=O)CC1 | 18% (inactive) | 
CC1CCN(S(=O)C23CC4CC(CC(C4)C2)C3)CC1 (stereo not given) | 1.3% (inactive) | 
Cc1[nH]c(=O)[nH]c(=O)c1S(=O)(=O)N1CCCC(C(=O)NCCC2=CCCCC2)C1 (stereo not given) | 0.7% (inactive) | 
N#C/C(=C\c1ccc(N2CCOCC2)o1)C(=O)NC1CCCCC1 | 66.5% (active) | 55.2%
O=C(CSC1=NCCS1)N1CCCC1 | 4.9% (inactive) | 
CC(C)(C)NC(=O)CSc1ccc(C(C)(C)C)cc1 | -2.2% (inactive) | 
Cc1ccc(-c2nc(C=Nc3ccccc3)c(O)o2)cc1 | -1.7% (inactive) | 
O=C(Cc1ccc([N+](=O)[O-])cc1)Nc1ccc2c(c1)OCO2 | 0.9% (inactive) | 

Compound | inhibition (at 20 µM) | inhibition [1]
COc1ccc(/C=N\NC(=O)c2ccccc2Br)cc1COc1c(F)c(F)cc(F)c1F | 0.6% (inactive) | 
CCSC1=N/C(=C\c2ccc3c(c2)OCO3)C(=O)S1 | 9.4% (inactive) | 
O=C1Nc2ccccc2OC1CC(=O)N1CCCC1 (stereo not given) | -2.7% (inactive) | 
C=CCN=C1S/C(=C\c2ccc(N(C)C)cc2)C(=O)N1CC=C | 2.1% (inactive) | 
COc1cc(NC(=O)c2cnn3c(C(F)F)cc(C4CC4)nc23)c(OC)cc1Cl | -0.3% (inactive) | 
C[C@@H]1Cc2c(O)c(O)cc(O)c2C(=O)O1 | 27.3% (inactive) | 
O=C(NCc1ccccc1Cl)NCc1ccccc1Cl | 1% (inactive) | 
Cc1nc(=O)c(-c2ccccc2)c(C)n1CCCCCC(=O)O | -2.3% (inactive) | 
NC(=O)c1c(NC(=O)C2COc3ccccc3O2)sc2c1CCN(Cc1ccccc1)C2 (stereo not given) | 103% (active) | 54%
CC(=O)Nc1cccc(NC(=O)CSc2ncc(-c3ccccc3)[nH]2)c1 | 0.5% (inactive) | 
O=C1c2cccc3c(N4CCCCC4)ccc(c23)C(=O)N1CCO | -0.2% (inactive) | 
CC(=O)OCCNc1cc(N2CCN(C)CC2)c2noc3c2c1C(=O)c1ccccc1-3 | -2% (inactive) | 
O=C(N/N=C/c1ccncc1)c1cc(C2CC2)nc2ccccc12 | -0.8% (inactive) | 
O=C1O/C(=C/C(=O)N2CCOCC2)c2ccccc21 | 1.9% (inactive) | 
CC(C)=NNc1nc2sc3c(c2c(=O)[nH]1)CC(C)(C)OC3 | 6.1% (inactive) | 
N#C/C=C(/N)N1CCN(c2ccc(Cl)c(Cl)c2)CC1 | -2.3% (inactive) | 
Cc1ccc(C(=O)O)cc1-c1ccc(/C=C2\SC(=O)N(CC(=O)Nc3ccc4c(c3)OCO4)C2=O)o1 | 69.1% (inactive) | 25.2%
CCN(CC)Cc1c(O)ccc2c(-c3ccccc3)cc(=O)oc12 | -2.2% (inactive) | 
N=C1/C(=C\c2ccc(SCc3ccco3)o2)C(=O)N=C2SC=NN12 | 100% (inactive) | 7.1%
CCC1=NN2C(=N)/C(=C\c3cccn3-c3c(C)cccc3C)C(=O)N=C2S1 | 25.7% (inactive) | 
O=C(O)/C=C/C(=O)N(CC1CCCO1)C1CC(=O)N(c2c(Cl)cccc2Cl)C1=O (stereo not given) | 7.8% (inactive) | 
C=CCN1C(=O)/C(=C/c2ccccc2)S/C1=N/c1nccs1 | 1.5% (inactive) | 
Cc1cccn2cc(CCNC(=O)c3ccco3)nc12 | -0.6% (inactive) | 

Compound | inhibition (at 20 µM) | inhibition [1]
COC(=O)CCCC1=CC2=CC(=O)C(C)(OC(=O)C3CCCC3)C(=O)C2=CO1 (stereo not given) | 52.5% (inactive) | 24.7%
CC1(C)OC(=O)C(=Cc2ccc(-c3ccc(Cl)c(C(=O)O)c3)o2)C(=O)O1 | 36.9% (inactive) | 
O=C1NC(=S)N(C(=O)c2ccc(F)cc2)/C1=C/c1ccccc1 | 79% (inactive) | 19.2%
COc1cc(/C=N/NC(=O)c2cccc(S(=O)(=O)N3CCOCC3)c2)cc(OC)c1O | -3.4% (inactive) | 
c1cc(CNc2ccc3c(c2)OCO3)ccn1 | 4.7% (inactive) | 
CC(=O)Nc1ccc(C(=O)/C=C/c2ccco2)cc1 | 36% (inactive) | 
COc1cc(/C=C2\C(=N)N3N=C(S(=O)(=O)CC(C)C)SC3=NC2=O)ccc1OC(=O)c1ccco1 | 70.2% (active) | 
NC(=O)[C@@H]1CC2(CC(c3cccc(NC(=O)[C@@H]4CCC(=O)N4)c3)=NO2)CN1C(=O)Cc1ccc([N+](=O)[O-])cc1 (stereo not given in full) | -1.2% (inactive) | 
O=C1C(=Cc2ccco2)C(=O)c2ccccc21 | 33.3% (inactive) | 
CCN1C(=O)/C(=C/N2CCc3ccccc32)SC1=S | 112% (active) | 63%
NC(=O)c1ccccc1NCC(=O)c1ccc(Cl)cc1 | 1.4% (inactive) | 
Cc1ccc(/C=C2\SC(=S)N(C(Cc3ccccc3)C(=O)O)C2=O)cc1 (stereo not given) | 53.9% (active) | 
NCCCNc1ccc([N+](=O)[O-])cc1C(F)(F)F | 0.6% (inactive) | 
CCOC(=O)c1c(/N=C/C2=C(O)CC(C)(C)CC2=O)sc(C)c1C | 1.6% (inactive) | 
CCN(CC)Cc1c(O)ccc2c1O/C(=C\C=C\c1ccccc1)C2=O | 116% (active) | 143%
COc1ccc(Nc2nc3ccccc3nc2NS(=O)(=O)c2cccs2)c(OC)c1 | 51.5% (active) | 64.5%
CC(C)(C)NC(=O)NC(=O)COC(=O)c1cccc(NS(=O)(=O)c2ccc(F)c(F)c2)c1 | 5.9% (inactive) | 
O=C(CN1C(=O)/C(=C\c2cccs2)SC1=S)Nc1cccc(C(=O)O)c1 | 32.4% (inactive) | 
O=C(Nc1nccs1)c1cc(S(=O)(=O)N2CCCCC2)ccc1Cl | -1.5% (inactive) | 
CCC(=O)Nc1ccc(-c2nnc(SCc3ccc(C(=O)Nc4nccs4)cc3)n2CC)cc1 | -0.6% (inactive) | 
O=C(COC(=O)c1cc[n+]([O-])cc1)Nc1ccc(SC(F)F)cc1 | 2.4% (inactive) | 
